Assay results taken from PubChem BioAssay AID935 (National Center for Advancing Translational Sciences (NCATS), 2007).
Results filed as inconclusive are left out. Calls of active or inactive are those of the source. The call rests on the fitted dose curve.

assay: Confirmation Concentration-Response Assay for Identification of Small Molecule Agonists of Stat Signaling Pathway; settings: SIE-bla cells, IL-6 STAT beta-lactamase reporter, 5 h
Source text: NIH Molecular Libraries Screening Centers Network [MLSCN] NIH Chemical Genomics Center [NCGC] MLSCN Grant: None NCGC Assay Overview: This assay is a retest of actives identified from the Stat signaling pathway assay (PubChem AID 446). The Stat assay is cell-based and measures Interleukin 6 (IL-6) mediated modulation of a beta-lactamase reporter gene controlled by a STAT inducible element (SIE-bla cells, Invitrogen). IL-6 is a cytokine that signals via the JAK/STAT pathway and is implicated in cancer and inflammation. SIE-bla cells are induced by IL-6 at 40 pM EC50 and inhibited by the pan JAK inhibitor, 2-(1,1-Dimethylethyl)-9-fluoro-3,6-dihydro-7H-benz[h]-imidaz[4,5-f]isoquinolin-7-one, at approximately 10 nM IC50. Plated cells were incubated overnight and on the following day, stimulated with 40 pM IL-6 for 5 hrs. The assay was stimulated with an EC50 of IL-6 to retest activators of STAT signaling.
NCGC Assay Protocol Summary: Cells were trypsinized, washed in assay medium (AM, OPTI MEM with 0.5% fetal bovine serum, 0.1 mM nonessential amino acids, 1 mM sodium pyruvate, 10mM HEPES pH 7.3, 100U/ml penicillin, and 100 ug/ml streptomycin) and suspended at […] in AM. Approximately 2500 cells in 5 uL/well was dispensed into 1536-well plates and the cells were incubated overnight at 37 C. 23 nL of compound were delivered by a pin tool and 1 uL of IL-6 (40 pM final concentration in AM) was added. After plates were incubated at 37 C for 5 hrs, 1uL of detector mix (LiveBLAzerTM, Invitrogen) was added, the plates incubated at room temperature for 2.5 hrs, and fluorescence intensity at 460 and 530 nm emissions was measured at 405 nm excitation by an Envision (Perkin Elmer).

Potency, active:
Cc1ccc(CNC(=O)c2cc3c(=O)n4ccccc4nc3n(CC3CCCO3)c2=N)cc1 (stereo unspecified) 10 µM
Cc1cc(=O)oc2c(CN3CCCCC3)c(O)c(Cl)cc12 10 µM
CN(C)c1ccc(-c2nn3c(-c4ccc(Cl)cc4)nnc3s2)cc1 3.16 µM
CCNC(=O)c1cc2c(=O)n3cccc(C)c3nc2n(CCc2ccccc2)c1=N 12.6 µM
CCN(CC)CCN1C(=O)c2cccc3cc(N)cc(c23)C1=O 15.8 µM
COc1cccc2c1C(=O)c1c(O)c3c(c(O)c1C2=O)C[C@@](O)(C(=O)CO)C[C@@H]3O[C@H]1C[C@H](N)[C@H](O)[C@H](C)O1 3.98 µM
CCN(CC)CCC[C@H](C)Nc1c2ccc(Cl)cc2nc2ccc(OC)cc12 12.6 µM
CCOC(=O)c1cc2c(=O)n3cccc(C)c3nc2n(C)c1=N 3.98 µM
CC1CCN(c2oc(-c3ccccc3Cl)nc2C#N)CC1 6.31 µM
Cc1ccc(S(=O)(=O)N2CCN(c3nc(C(C)C)c4c(c3C#N)CC(C)(C)OC4)CC2)cc1 10 µM
Nc1ncnc2c1ncn2[C@@H]1O[C@H](COP(=O)(O)O)[C@@H](O)[C@@H]1O 25.1 µM
